# A selection: hits, their analogues and other compounds. The true share with any hit is near 4.1%.
# hgDAF12 agonist: H. glycines DAF-12 receptor agonists, primary screen, cell-based, luminescence, HEK293, GAL4 fusion, UAS-luciferase | activation, % at 6.8 µM | actives 1.8% (n = 370,000) | Nuclear hormone receptor DAF-12 (Heterodera glycines), GAL4 fusion | HEK293 GAL4-hgDAF12 UAS-luciferase reporter, agonist luminescence; normalized to butyrate control;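 active = activation above a cutoff set at the mean of all screened compounds plus 3 SD, cut at about 10% in these data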;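 note: 0% = DMSO wells and 100% = sodium butyrate wells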
# DAX1 inh-1: DAX1 (NR0B1) inhibitors on StAR promoter, primary screen, cell-based, luminescence, SF-1 (NR5A1), full-length DAX-1. HEK293T StAR-luciferase reporter, SF-1/DAX-1 repression relief. inhibition, % at 6.8 µM. actives 1.1% (n = 370,000);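 active = inhibition above the mean over all tested compounds plus 3 SD, cut at about 3.6% in these data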;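 note: 0% = DAX-1 cells with DMSO and 100% = cells lacking DAX-1 with DMSO; higher inhibition means more luminescence from relief of DAX-1 repression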
# hcDAF-12 act: H. contortus DAF-12 nuclear receptor activators, primary screen, cell-based, luminescence, HEK293, lit1-tk-luc reporter. actives 1.4% (n = 370,000). activation, % at 6.8 µM. HEK293 hcDAF-12 lit1-tk-luc reporter; 0% DMSO, 100% Δ7-dafachronic acid. AID 652067, 2013;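 active = activation above the mean of all tested compounds plus 3 SD, cut at about 5.5% in these data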;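 note: 100% = response to 3 µM Δ7-dafachronic acid high control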
# ssDAF-12 act: S. stercoralis DAF-12 nuclear receptor activators, primary screen, cell-based, luminescence, HEK293, GRIP1 co-expression, lit1-tk-luc | Nuclear hormone receptor DAF-12 (Strongyloides stercoralis) | HEK293 ssDAF-12/GRIP1 lit1-tk-luc reporter; % of 3 µM dafachronic acid response | activation, % at 6.8 µM | actives 1% (n = 370,000) | AID 652126, 2013;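 active = activation above the mean over all tested compounds plus 3 SD, cut at about 0.9% in these data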;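 note: 0% = DMSO-only wells and 100% = 3 µM delta7-dafachronic acid wells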
# DAX1 inh-2: DAX1 (NR0B1) inhibitors, primary screen, cell-based, HEK293, Gal4-DAX1, luciferase luminescence; Nuclear receptor subfamily 0 group B member 1 (Homo sapiens), P51843; HEK293 Gal4-DAX1 luciferase reporter; inhibition, % at 6.75 µM; actives 0.99% (n = 340,000);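 active = inhibition above the mean over all tested compounds plus 3 SD, cut at about 4.2% in these data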;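 note: 0% = DAX1-transfected cells with DMSO and 100% = empty-vector control cells with DMSO; inhibition shows as a rise in luminescence from relieved DAX1 repression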
# Target sequence (P51843 207-470 limits assumed): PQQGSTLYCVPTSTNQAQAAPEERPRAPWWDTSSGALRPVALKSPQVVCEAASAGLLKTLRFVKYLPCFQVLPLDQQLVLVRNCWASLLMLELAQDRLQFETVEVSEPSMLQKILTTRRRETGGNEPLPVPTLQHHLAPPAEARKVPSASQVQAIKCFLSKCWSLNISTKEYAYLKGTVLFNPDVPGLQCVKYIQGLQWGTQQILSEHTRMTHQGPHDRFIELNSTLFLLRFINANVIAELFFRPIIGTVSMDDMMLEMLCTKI
# An asterisk follows results filed as active; x = not tested or not shown.
SMILES,hgDAF12 agonist,DAX1 inh-1,hcDAF-12 act,ssDAF-12 act,DAX1 inh-2
O=c1cccccc1NN=C1CCCCC1,11*,2,3,0,5.8*
O=c1c2sc(-c3ccccc3)cc2nc2n1CCC2,13*,4.3*,5.8*,0.9*,-1
COc1ccc2sc(NC(C)=O)nc2c1,11*,3,2,0,2
CCOC(=O)CC(=O)c1sc2c(c1N)c(=O)[nH]c(=O)n2-c1ccc(OC)cc1,2,1,3,0,4.3*
CCc1ccc(N2CC34C=CC(O3)C(C(=O)OC)C4C2=O)cc1 (configuration not stated),-1,1,-1,-1,4.4*
Cc1cc(C)c2nc(SCC(=O)NC(=O)c3cccn3C)cc(C)c2c1,-1,1,-1,-2,0
Cc1ccn2cc(-c3cccc(NC(=O)CCC(=O)O)c3)nc2c1,7,1,2,-1,-1
COc1ccc(NC(=O)C2(C)CCN2C(=O)C(C)C)cc1F (configuration not stated),-4,-1,0,-1,x
Cc1ccc(C(=O)CCC(=O)Nc2ccccc2F)cc1,3,0,1,1.0*,3
COc1ccc(-c2nnc(-c3ccccc3)o2)cc1OC,10*,2,1,0,2
CCOc1ccc(C(=O)Nc2cc(C)ccn2)cc1,7,3.6*,4,1,-3
COC(=O)c1ccccc1NC(=O)NCC1CCN(Cc2ccc(OC)cc2)CC1,-2,-2,-3,-1,x
Cc1csc2nc(CSc3ccc(Cl)cc3)cn12,x,x,x,x,2
Nc1cc(=O)[nH]c(SCC(=O)Nc2ccc(F)c(Cl)c2)n1,0,1,-1,-1,0
c1ccc2c(-c3nc(-c4ccncc4)no3)cccc2c1,3,0,1,-1,1
COc1ccc(CNC(=O)Cn2cc3c(n2)CCCCC3)cc1,-3,0,-2,-1,5.7*
c1coc(CSc2ncnc3c2oc2ccccc23)c1,5,0,3,0,5.7*
C[C@@H]1CCN(C2CC2)S(=O)(=O)c2c(cccc2N2CC[C@H](O)C2)O1,0,0,1,-1,x
Cc1cc(-c2nc(-c3ccc(C(C)(C)C)cc3)no2)no1,9,1,2,-1,1
O=C1C=C(C2OC(CO)C(O)C2O)C(=O)N1 (configuration not stated),-1,1,-1,-1,5.9*
O=c1c(Br)c(N2CCCC2)cnn1-c1ccccc1,12*,3,5.6*,0,0
CCCOc1ccc(C(=O)Nc2ccccc2[N+](=O)[O-])cc1,13*,1,4,0,1
O=C(c1ccccc1)c1ccc(N2CCCC2)cc1,12*,2,2,0,1
COc1ccc(CCNC(=O)COC(=O)c2cc3ccccc3oc2=O)cc1OC,3,-1,4,1.4*,0
O=C(CCc1ccccc1)N[C@H]1[C@@H](OC(=O)c2ccco2)CCC[C@@]12C(=O)N(Cc1ccccc1)c1ccccc12,0,-1,-4,-1,x
SMILES,hgDAF12 agonist,DAX1 inh-1,hcDAF-12 act,ssDAF-12 act,DAX1 inh-2
Cc1ccc(NC(=O)[C@H](C)NC(=O)C2CCN(C(=O)[C@@H](N)CC(C)C)CC2)cc1,2,0,6.0*,0,-1
N#C/C(=C\c1ccccn1)c1nc2ccccc2s1,4,0,3,0,1
CC(C)Nc1ncnc2c1ncn2[C@H]1CN(Cc2ccc3c(c2)OCO3)C[C@@H](CO)O1,-2,-1,0,-1,x
CCN(c1ccc(NC(=O)COC(=O)c2ccc3ccccc3n2)cc1)C(C)C,5,0,5,0.9*,-1
Cc1scc(C(=O)N/N=C/c2ccco2)c1C,10,2,0,0,1
Cc1csc(NC(=O)c2cc(-c3ccco3)nc3ccccc23)n1,1,-1,4,8.8*,-1
O=C(CC12CC3CC(CC(C3)C1)C2)NC(=S)N1CCCCC1,0,0,-1,1.2*,1
OCC1OC(n2cnc3c(NCCc4ccccc4)ncnc32)C(O)C1O (configuration not stated),13*,2,-1,0,1
O=c1c(O[C@H]2O[C@@H](CO)[C@H](O)[C@@H](O)[C@@H]2O)c(-c2ccc(O)cc2)oc2cc(O)cc(O)c12,4,0,-2,-1,2
COc1ccc(C(=O)NC(=S)NNC(=O)c2cnccn2)cc1OC,5,0,-1,-1,4.9*
COc1cccc(-c2nnc(SCC(=O)Nc3ccc(Oc4ccccc4)cc3)n2Cc2ccco2)c1,-1,0,-4,-1,x
COC1=C[C@H](C(=O)N[C@H]2CCCC[C@@H]2NC(C)=O)[C@H](C)[C@@H](c2ccccc2)CC1=O,1,0,-3,-2,x
Cc1ccc2c(c1)N(CCCC(=O)NCc1c(F)cccc1F)C(=O)CO2,3,-2,-2,-1,x
CCOC(=O)c1[nH]c2ccccc2c1NC(=S)Nc1cccc(C)c1,-1,-1,5.8*,0,4
Cc1cccc(/C(N)=N/OC(=O)c2ccncc2)c1,16*,9.4*,3,0,1
COc1ccccc1CC(=O)Nc1cc(C)ccn1,6,1,5,1.3*,0
CC(=O)c1cnc(Nc2cccc(Cl)c2Cl)s1,13*,2,2,0,3
Cc1ccc2c(c1)-n1c(nc3ccccc3c1=O)C(Cc1ccccc1)NC2=O (configuration not stated),-2,0,-1,-1,x
Cc1ccc(CC(=O)Nc2nc3c(s2)CCCC3)cc1,-6,-1,-1,-1,-2
O=c1c2cc3cc(Cl)ccc3nc2ncn1Cc1ccc(Oc2ccccc2)cc1,-1,-1,5.9*,-1,x
CC(=O)N(/C=C1\SC(=S)N(c2ccccc2)C1=O)c1ccccc1,-2,0,0,1.9*,0
NC(=O)c1ccccc1NC(=O)/C=C/C(=O)O,9,0,0,-1,2
Cc1ccnc(NC(=O)CCCOc2cc(=O)n(C)c3ccccc23)c1,2,0,-1,0,7.0*
COc1cccc(CCc2nnc(CCC(=O)NCCC3CCCCO3)o2)c1 (configuration not stated),0,0,1,-1,0
